Hits are enriched below; roughly 8.7% of the tested compounds scored in any of these assays.
AMA1 RON2 block = qHTS for Inhibitors of AMA1-RON; Towards Development of Antimalarial Drug Lead: Primary Screen | AID 720542, 2013 | AlphaScreen AMA1-biotinylated RON2 peptide binding | 0.2% of 360,000 active | Potency, µM (titrated, usually from 58.2 µM), for inactives: at the highest dose activity change, negative = inhibition, usual class: inhibitors;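 further: 0% = vehicle wells and -100% = peptide control; nearly all actives have a fitted effect of over 45% in size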
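AMA1 (3D7) with his tag at 25 nM final met compounds first, then biotinylated RON2 peptide at 25 nM; detection used donor plus acceptor beads, 10 µg/mL apiece, read by AlphaScreen after 30 min at room temperature.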
Pf growth 96h = Primary qHTS for delayed death inhibitors of the malarial parasite plastid, 96 hour incubation. P. falciparum luciferase reporter growth, 96 h. Potency, µM (highest dose often 28.7 µM), for the others: at the top dose activity change, negative = inhibition, usual class: inhibitors. 6.9% of 320,000 active. AID 504834, 2011
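96 h incubation, 37 C, 5% CO2, of luciferase-reporter P. falciparum-infected RBCs (2% hematocrit, 0.05% parasitemia final) with test compounds; endpoint luminescence.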
Vaccinia Venus = qHTS for Stage-Specific Inhibitors of Vaccinia Orthopoxvirus: Venus Reporter Primary qHTS; Vaccinia virus Venus reporter expression, fluorescence; Potency, µM (doses to about 36.5 µM), for the others: top-dose activity change, negative = inhibition, most hits filed as inhibitors; 0.46% of 330,000 active; AID 720580, 2013; calls by dose curve; tested in A549 cells; further: nearly all actives have a fitted effect of over 30% in size
Pf growth 48h = Primary qHTS for delayed death inhibitors of the malarial parasite plastid, 48 hour incubation | P. falciparum luciferase growth in erythrocytes, 48 h | AID 504832, 2011 | 5.9% of 310,000 active | Potency, µM (highest dose often 28.7 µM), for inactives: at the highest dose activity change, negative = inhibition, actives largely listed as inhibitors
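Luciferase-expressing parasites in RBCs, 2% Hct / 0.1% parasitemia final; RPMI 1640 + 0.5% Albumax; 37 C, 5% CO2, one generation; luminescence read-out, lower signal = inhibition.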
Vaccinia mCherry = qHTS for Stage-Specific Inhibitors of Vaccinia Orthopoxvirus: mCherry Reporter Primary qHTS | Vaccinia virus mCherry reporter infection, fluorescence | Potency, µM (doses to about 36.5 µM), inactives show at the top dose activity change, negative = inhibition, actives largely listed as inhibitors | 0.63% of 310,000 active | AID 720579, 2013; calls by dose curve; tested in A549 cells; further: nearly all actives have a fitted effect of over 35% in size
Starred values were filed as active, the others as inactive; i = inactive; ? = inconclusive; . = no result shown; [ ] = another dose, or the depositor's remark. Unless noted, the call rests on the fitted dose curve; in most records, active means well fitted curve in the direction sought with a large enough effect; inconclusive means small, poorly fitted or top-dose-only effect, or another doubt; inactive means no such curve, though single readings can be large; an effect the other way counts as inactive or inconclusive. Unless noted, on the % scale 0 is the no-effect control and ±100 the full control effect; potency means the concentration at half of the fitted maximal effect.

SMILES	AMA1 RON2 block	Pf growth 96h	Vaccinia Venus	Pf growth 48h	Vaccinia mCherry
CC(C)c1ccc(NC2CCCN(C(=O)c3cc(C(C)C)nc(N)n3)C2)cc1 (stereo not given)	-10.1%	14.7µM*	-6.2%[7.34 µM]	13.6%	?
CC(C)Cn1c(N)c(C(=O)COC(=O)c2cc(C3CC3)nc3ccccc23)c(=O)n(C)c1=O	8.4%	11.7µM*	?	5.22µM*	-23.7%
CCOC(=O)c1cccc(NC(=O)CCc2c(C)nc3c4cccnc4nn3c2C)c1	.	.	-5.6%	.	-6.3%
O=C(c1ccccc1)N1N=C(c2ccccc2)CC1c1ccccc1O (stereo not given)	-1.2%	-5.8%[5.75 µM]	-12.1%	?	-24.6%
COc1ccccc1N(CC(=O)N(c1ccccc1)C(C)C)S(=O)(=O)c1cccs1	21.2%	9.28µM*	-0.9%	-10.8%	-4.3%
CC(=O)Nc1ccc2c(c1)C(=O)c1ccccc1C2=O	-1.6%	.	-5.1%	284.5%	-7.7%
O=c1[nH]c(C2CCCN(S(=O)(=O)c3ccccc3Cl)C2)nc2c1nnn2Cc1ccc2c(c1)OCCO2 (stereo not given)	16.4%	13.1µM*	.	?	.
COc1ccccc1C(=O)N[C@@H]1c2ccccc2C2(CCN(Cc3cccnc3)CC2)[C@H]1O	.	.	-8.0%	.	-15.5%
CCCCc1ccc(NC(=O)c2cc(-c3ccc(C)c(F)c3)on2)cc1	.	.	8.5%	.	6.8%
CCOC(=O)CSc1nc2sc3c(c2c(=O)n1-c1ccccc1)CC(C(C)C)OC3 (stereo not given)	.	.	-1.1%	.	-5.0%
CCOC(=O)CNc1nc(Cl)nc(NC(C)(C)C)n1	1.0%	13.1µM*	-4.8%	1.8%	-1.4%
Cc1nn(-c2ccccc2)c(Cl)c1C(=O)N(C)c1nc(-c2ccc(F)cc2)cs1	.	7.38µM*	.	21.8%	.
CCCCCCCCCCCCOCCOCCOCCOCCOCCOCCOCCOCCOCCO	.	10.7µM*	.	?	.
O=S(=O)(c1ccc2c(c1)C(O)c1ccccc1CC2)C(F)(F)F (stereo not given)	.	3.29µM*	.	7.38µM*	.
O=C(CSc1nnc(NC(=O)C2CC2)s1)Nc1cccc(F)c1	-7.2%	2.94µM*	-0.3%	-3.9%	-9.8%
Cc1cccc2c1N(CCOc1ccc(C(C)(C)C)cc1)C(=O)C2=O	-26.2%	23.4%	-21.3%	10.4µM*	?
COc1ccc(NC(=O)c2c(NCc3ccc(C)o3)sc3c2CCC(C)C3)cc1 (stereo not given)	.	.	-14.8%	.	-5.2%
CCCC1=[N+](CC(=O)c2ccc(Br)cc2)CCn2cccc21	-5.9%	?	-0.2%[7.34 µM]	11.7µM*	-16.4%[7.34 µM]
COc1cc2c(cc1OC)C(c1ccccc1N)=NCC2	3.4%	1.04µM*	-11.2%	2.94µM*	-7.3%
COc1ccc(CC2(CO)CCN(S(=O)(=O)c3c(C)nn(C)c3C)CC2)cc1	-1.1%	219.2%	-8.7%	-0.1%	-9.5%
CC(=O)Nc1ccc(S(=O)(=O)N2CCSC2C(=O)O)cc1 (stereo not given)	2.6%	11.7µM*	-9.7%	.	i
COc1ccccc1OCC(=O)Nc1ccc(N2CCOCC2)cc1N1CCOCC1	5.1%[11.6 µM]	?	-2.3%	1.5%	-18.5%
CCN(C)c1ccc(/C=C/c2ccnc3ccccc23)cc1	.	.	40.9%	.	58.2%
CN(Cc1ccccc1)S(=O)(=O)c1cc(Br)cc2c1N(C(=O)C1CC1)CC2	.	.	-3.3%	.	-17.2%
CCCn1c(N)c(C(=O)CSc2nnc(-c3ccco3)n2Cc2ccccc2)c(=O)[nH]c1=O	-13.8%	0.0%	.	?	.
SMILES	AMA1 RON2 block	Pf growth 96h	Vaccinia Venus	Pf growth 48h	Vaccinia mCherry
Cc1cc(=O)[nH]c(Nc2cccc(C(F)(F)F)c2)n1	-2.0%	13.1µM*	-22.3%	?	.
Cc1ccc2c(c1)S/C(=C/c1ccc[n+](C)c1)N2CCO	-3.8%	6.2%	-4.4%	?	i
Cc1ccc(NC(=O)CN2C(=O)C(c3ccccc3)=NC23CCCCC3)cc1C	.	.	-19.3%	.	-19.2%
O=C(CNC(=O)c1ccccc1Br)N/N=C/c1ccco1	-2.6%	58.1%	-3.0%	2.3%	-12.8%
O=C(N[C@H]1CCC(=O)N([C@H](CSc2ccccc2)Cc2ccccc2)CC1)OCc1ccccc1	-5.3%	8.28µM*	?	?	-10.6%
CC1=C(c2ccc(C)c(C)c2)S(=O)(=O)N(Cc2ccc(C(=O)NCc3cccc(C)c3)cc2)C1=O	.	.	-14.4%	.	-4.0%
O=c1c2ccccc2sn1-c1ccc(Cl)c(S(=O)(=O)N2CCOCC2)c1	.	.	-19.5%	.	-27.7%
O=C(O)c1ccc(Oc2ccc(C(F)(F)F)cn2)cc1	-17.6%	16.1%	2.0%	-4.1%	-3.2%
COc1ccc(NC(=O)CC2C(=O)N(c3ccc(Cl)cc3)C(=S)N2CCc2ccncc2)cc1 (stereo not given)	-8.8%	13.1µM*	.	?	.
O=C(N/N=C\c1ccncc1)c1ccc(Cl)s1	20.2%	13.1µM*	-22.3%	9.8%	-25.8%
CC(C)NC(=O)Cn1c(SCC(=O)N2CCc3ccccc3C2)nc2ccccc21	-2.8%	?	.	2.9%	.
CC(C)CC(=O)Nc1ccc2c(c1)OCO2	-9.0%	58.2%	-3.7%	25.5%	-8.9%
CC(C)Cn1c(N)c(C(=O)COC(=O)C2Cc3ccccc3CN2S(C)(=O)=O)c(=O)n(C)c1=O (stereo not given)	1.3%	?	-19.9%	11.7µM*	-10.5%
COc1ccc(C2=C(N3CCN(c4cccc(C)c4)C(C)C3)c3ccccc3C2=O)cc1 (stereo not given)	.	.	-1.6%	.	-14.1%
COc1ccc(NC(=O)c2nc(-c3ccc(C)cc3)n3c2CCCCC3)c(OC)c1	.	.	-18.8%	.	-13.7%
O=C1C2C3C=CC(C3)C2C(=O)N1c1cccc2cccnc12 (stereo not given)	-0.7%	5.86µM*	-28.4%	0.1%	.
Cc1[nH]c(=O)[nH]c(=O)c1S(=O)(=O)N1CCC(C(=O)NC(C)c2ccccc2)CC1 (stereo not given)	0.0%	4.15µM*	-4.4%	-3.8%	-14.6%
CC(C)c1ccc(/C=c2\sc3nc(-c4ccncc4)nn3c2=O)cc1	1.3%	4.15µM*	-10.1%	0.3%	-8.1%[1.46 µM]
